In PubChem BioAssay (NCI):
This is part of a sample that, as a whole, favours compounds with a hit. Of some 79,000 tested, about 15% had one in any assay. Rule as the data show it: active = growth inhibition above about 70%; inactive = the rest.

Tests used:
[1] = NCI Yeast Anticancer Drug Screen. Data for the rad50 strain (AID 155);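 also: 0% = growth of vehicle-only cultures of the same strain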; conditions: S. cerevisiae rad50 strain growth inhibition; at 50.0 µM; active compounds read high
Method in brief: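 DNA repair mutant yeast, compound exposure, growth read-out; inhibition is taken relative to vehicle.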

[2] = NCI Yeast Anticancer Drug Screen. Data for the mec2-1 strain (AID 157); conditions: S. cerevisiae mec2-1 strain, at 50.0 µM, active compounds read high
Method in brief: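 Vehicle-treated cultures served as reference for growth inhibition of compound-exposed mec2-1 yeast.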

[3] = NCI Yeast Anticancer Drug Screen. Data for the sgs1 mgt1 strain (AID 161);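 also: 0% = growth of cultures given vehicle only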; conditions: S. cerevisiae sgs1 mgt1 strain, at 50.0 µM, active compounds read high
Method in brief: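 Inhibition of yeast growth, normalised to vehicle-treated controls, is reported for a strain bearing genetic alterations in DNA damage repair.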

[4] = NCI Yeast Anticancer Drug Screen. Data for the cln2 rad14 strain (AID 165);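 also: 0% = growth equal to vehicle treated cultures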; conditions: S. cerevisiae cln2 rad14 strain, at 50.0 µM, active compounds read high
Method in brief: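 Each compound was tested on cln2 rad14 yeast. Inhibition of growth was calculated against vehicle-exposed controls.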

[5] = NCI Yeast Anticancer Drug Screen. Data for the bub3 strain (AID 167); conditions: S. cerevisiae bub3 mutant strain, at 50.0 µM, active compounds read high
Method in brief: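 In this screen, a yeast mutant lacking normal mitotic checkpoint function is challenged with compound. Relative growth versus vehicle gives the inhibition value.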

[6] = NCI Yeast Anticancer Drug Screen. Data for the mlh1 rad18 strain (AID 175); conditions: S. cerevisiae mlh1 rad18 strain growth inhibition; at 50.0 µM; active compounds read high
Method in brief: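 Vehicle-treated cultures served as the reference for growth inhibition in a yeast strain carrying DNA damage repair alterations exposed to each compound.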

Measured: growth inhibition

[N-]=[N+]=NC1CC(n2ccc(=O)[nH]c2=O)OC1CO (stereo not given)
inactive: [1] -16.6% | [2] -21.9% | [3] 3.3% | [4] -13.6% | [5] -12.8% | [6] -6.85%

COc1ccc2c(c1)CCc1cc(OC)ccc1/[N+]([O-])=[N+]\2[O-]
inactive: [1] -1.2% | [2] 1.25% | [3] 6.8% | [4] -70.8% | [5] -5.1% | [6] 14.8%

COC(=O)C1=NOC(Cc2ccccc2)C1 (stereo not given)
inactive: [1] 10.3% | [2] 6.95% | [3] 0.15% | [4] -35.4% | [5] 6.45% | [6] -4.85%

COc1cc2c(cc1Cc1cc(OC)c(OC)c(OC)c1)OCO2
inactive: [1] 4.35% | [2] -17.2% | [3] 9.55% | [4] -3.15% | [5] 28.9% | [6] 24.4%

ClC1(c2ccccc2)c2ccccc2C(Cl)(c2ccccc2)c2ccccc21 (stereo not given)
inactive: [1] 17.9% | [2] 0.1% | [3] -6.7% | [4] -3.8% | [5] 12.2% | [6] 27.9%

CCOC(=O)C(C(C)=O)C(NO)C(Cl)(Cl)Cl (stereo not given)
inactive: [1] 5.4% | [2] 13.6% | [3] 3.4% | [4] 17.1% | [5] 2.2% | [6] -3.05%

CCCCCCCCCCCCCCCCCCCCCCCCC(O)C(=O)O (stereo not given) (tested in a mixture with another compound)
inactive: [1] -33% | [2] -31.4% | [3] -2.4% | [4] -23.2% | [5] 7.7% | [6] -0.45%

C=CCNC(=S)NN(C)C
inactive: [1] -42% | [2] -16% | [3] -16.9% | [4] -51.5% | [5] -28.2% | [6] -16.4%

O=[N+]([O-])c1ccc(OCC#CCOc2ccc([N+](=O)[O-])c(C(F)(F)F)c2)cc1C(F)(F)F
inactive: [1] 31.4% | [2] -13.6% | [3] -0.2% | [4] 4.65% | [5] -2.3% | [6] -3.75%

Cc1ccc(NC(=S)NCCc2ccccn2)cc1C
inactive: [1] 29.2% | [2] 13.8% | [3] 28.9% | [4] 1.45% | [5] 21.3% | [6] 21.6%

CCOCC/C(=N\Nc1ccc([N+](=O)[O-])cc1[N+](=O)[O-])c1ccccc1
inactive: [1] 19.8% | [2] 5.85% | [3] 11.2% | [4] 19.6% | [5] 30% | [6] 9.55%

NC1=NC(c2ccccc2)N=C(Nc2ccccc2)N1 (stereo not given)
inactive: [1] 37.2% | [2] 1.4% | [3] 16.4% | [4] -15% | [5] 15.2% | [6] 41.6%

CCCOC(=O)Nc1cccc(Cl)c1
inactive: [1] 49.5% | [2] -8.7% | [3] 13.6% | [4] -9.95% | [5] -9.35% | [6] 12.4%

CC(=O)Nc1ccc(/C=N/NS(=O)(=O)c2ccc(C)cc2)cc1
inactive: [1] 0.3% | [2] 34.7% | [3] 16.9% | [4] -1.85% | [5] 30.6% | [6] 17.1%

O=C(Cc1ccccc1)Nc1ccc(Br)cc1
inactive: [1] 6.15% | [2] 15.8% | [3] 15.5% | [4] -16.1% | [5] 13.7% | [6] 8.55%

Cc1ccnc(-n2c(N)cc(=O)[nH]c2=S)c1
inactive: [1] -7.15% | [2] 1.3% | [3] 10.6% | [4] -17.4% | [5] 27.6% | [6] 5.55%

O=C(c1ccc(F)cc1)c1cccc(C(=O)c2ccc(F)cc2)n1
inactive: [1] -16.8% | [2] -24% | [3] -29.9% | [4] 8.15% | [5] -3.4% | [6] -36.1%

CN(C)C(=S)/N=c1\ssc(=S)n1Cc1ccccc1
inactive: [1] -10.4% | [2] -24.9% | [3] -4.55% | [4] 16.4% | [5] -17.9% | [6] -86.5%

O=C(O)CCC(=O)Oc1ccc(O)c2c1CCCC2=O
inactive: [1] -6.95% | [2] 1.65% | [3] -0.95% | [4] -17.8% | [5] -1.3% | [6] -9.15%

C1OCC(C2OCOC2C2OCOC2C2COCO2)O1 (stereo not given)
inactive: [1] 7.8% | [2] 20.9% | [3] -5.25% | [4] -8.65% | [5] 34.9% | [6] 9.5%
